FBW7 activator: human FBW7 E3 ligase activation, primary screen. Q969H0. AlphaScreen FBW7–phospho-cyclin E peptide binding, activator screen. normalized activity (activation), % at 26.1 µM. 650,000 compounds, 0.13% hits. AID 1259310; in the data active = normalized activity above about 1.9%;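 note: purified mutant Fbw7 with reduced substrate affinity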
Target sequence (Q969H0 whole entry, looked up): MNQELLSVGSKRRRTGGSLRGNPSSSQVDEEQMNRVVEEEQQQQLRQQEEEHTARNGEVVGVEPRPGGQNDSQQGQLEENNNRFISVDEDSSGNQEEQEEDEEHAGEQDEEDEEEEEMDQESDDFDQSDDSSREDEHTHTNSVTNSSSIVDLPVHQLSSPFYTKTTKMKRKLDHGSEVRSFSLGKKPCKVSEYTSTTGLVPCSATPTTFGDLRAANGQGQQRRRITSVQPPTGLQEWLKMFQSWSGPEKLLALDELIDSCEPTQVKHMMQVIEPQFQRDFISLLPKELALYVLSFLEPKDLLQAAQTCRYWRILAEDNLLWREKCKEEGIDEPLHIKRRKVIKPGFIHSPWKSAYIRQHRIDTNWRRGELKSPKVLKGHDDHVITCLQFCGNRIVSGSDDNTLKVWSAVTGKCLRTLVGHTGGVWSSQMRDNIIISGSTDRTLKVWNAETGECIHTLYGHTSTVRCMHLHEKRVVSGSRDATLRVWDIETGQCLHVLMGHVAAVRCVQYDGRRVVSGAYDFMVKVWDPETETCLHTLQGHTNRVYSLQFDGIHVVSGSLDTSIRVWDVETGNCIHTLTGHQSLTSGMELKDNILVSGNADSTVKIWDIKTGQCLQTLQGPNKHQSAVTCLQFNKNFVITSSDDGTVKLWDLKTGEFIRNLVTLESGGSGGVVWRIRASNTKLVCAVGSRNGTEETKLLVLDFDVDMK
MITF inh: inhibitors of human MITF; O75030; AlphaScreen MITF homodimerization, bead proximity signal; inhibition, % at 2.6 µM; 650,000 compounds, 0.91% hits; AID 1259374; in the data active = inhibition above about 50%;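 note: 0% = vehicle wells with protein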
TEAD-YAP inh: TEAD-YAP interaction inhibition | HEK-TIYL cells, TEAD-Gal4/YAP UAS-luciferase luminescence | inhibition, % at 9.12 µM | 640,000 compounds, 1.4% hits; in the data active = inhibition above about 32%;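 note: 0% = median of test compound wells and 100% = reference inhibitor wells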
GPR151 ag: activates the human receptor GPR151. 650,000 compounds, 1% hits. PathHunter beta-arrestin GPR151 cells, luminescence. activation, % at 11.2 µM. AID 1508602; in the data active = activation above about 4.9%;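 note: 0% = median of compound wells and 100% = cells with positive control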
Numbers without * were called inactive. Hits are enriched below; roughly 3.4% of the tested compounds scored in any of these assays.

SMILES | FBW7 activator | MITF inh | TEAD-YAP inh | GPR151 ag
COc1ccc(/C=C(/C#N)c2nc3ccccc3[nH]2)cc1 | 0 | 2 | -51 | -2
Cc1ccc(C(=O)Nc2ccc(C(=O)O)cc2)cc1 | 0 | 8 | 45* | -1
CN1/C(=C/C(=O)c2ccco2)C(C)(C)c2ccccc21 | 1 | 5 | 35* | 4
Cc1cc(N2CCCCC2)nc(NCCNC(=O)Nc2ccc(F)cc2F)n1 | 0 | 0 | 37* | -2
COc1ccccc1C(=O)NC(=O)CSc1cccc[n+]1[O-] | 0 | -12 | 4 | -1
COc1ccc(CN2CCN(C(=O)c3ccco3)CC2)c(OC)c1OC | 0 | 26 | 0 | 0
O=C(NN=C1CCCC1)c1n[nH]c2c1CCC2 | 0 | 5 | 64* | 1
CCN1CCC(N(Cc2ccc(F)cc2)C(=O)Nc2ccccc2F)CC1 | 0 | -7 | -10 | 5
CC(C)(C)c1ccc(-c2nc3ccccc3c(=O)n2NC(=O)c2ccc(F)cc2Cl)cc1 | 0 | 4 | 9 | 0
CCOC(=O)c1[nH]c(C)c(C(=O)Nc2ccc(F)cc2C)c1C | 0 | 8 | 47* | 0
CN1CCN(CC(O)Cn2cnc3c2c(=O)n(C)c(=O)n3C)CC1 (centres undefined) | 0 | 4 | 2 | 0
COc1ccc(C2CC(=O)C3=C(C2)NC(C)=C(C(=O)OC(C)C)C3c2ccccc2OC(C)C)cc1 (centres undefined) | 2.4* | 8 | -7 | 0
Cc1ccccc1-n1ncc(C(C)NC(=O)c2n[nH]c3ccccc23)c1C (centres undefined) | 0 | -14 | -2 | -1
N#Cc1cc(-c2ccnc(Nc3ccc(-n4cnc(N5CCOCC5)n4)cc3)n2)cc(N2CCCC(O)C2)c1 (centres undefined) | 0 | 1 | 17 | -1
Cc1cccc(/C=C2\SC(=S)N(C(C)C(=O)O)C2=O)c1 (centres undefined) | 0 | 2 | 8 | 0
O=C(N/N=C/c1cc(I)ccc1O)c1cc(-c2ccccc2)n[nH]1 | 0 | 5 | 12 | 1
COc1cc(NC(=O)c2cncc(-c3cccs3)c2)cc(OC)c1OC | 0 | 7 | 39* | 0
CC(C)n1c(Nc2ccc(-n3ccnc3)cc2)nc2c(Nc3ccccc3)ncnc21 | 0 | 1 | 49* | -6
CCNc1nc(Nc2cc(OC)c(OC)c(OC)c2)c2ncn(-c3ccccc3)c2n1 | 0 | 10 | 47* | 0
O=C1C2=C(C(c3ccc(Cl)cc3)=NCCN2)C(c2ccccc2)N1c1ccccc1 (centres undefined) | 0 | 13 | -1 | 0
Fc1ccc(CSc2nn3cnnc3s2)cc1 | 1 | 8 | 58* | -1
Cc1nc(C)c(C(=O)NC(C)c2cnn(-c3ccccc3C)c2C)s1 (centres undefined) | 0 | 1 | 54* | 2
CCSc1nnc(NC(=O)c2csc(C)c2-c2ccccc2)s1 | 0 | 8 | 7 | 4
OCc1cccc(-c2cnn3c(NCCc4cccnc4)ccnc23)c1 | 1 | 1 | 89* | -1
COC(=O)C1=C(C)Nc2nnnn2C1c1cccc(O)c1 (centres undefined) | 0 | -12 | 0 | 1
SMILES | FBW7 activator | MITF inh | TEAD-YAP inh | GPR151 ag
Cn1cc(-c2ccc3nc(Nc4ccc(-n5cnc(N6CCOCC6)n5)cc4)ncc3c2)cn1 | 0 | 36 | -8 | 0
COc1ccc(Nc2c(-c3ccc(SC)cc3)nc3cnccn23)cc1OC | 0 | 1 | -8 | 0
Cc1ccc(C(=O)c2c(C)[n+](-c3ccccc3)c3scc(C)n23)cc1 | 0 | 12 | 34* | 2
O=C(CCS(=O)(=O)c1cccc2nonc12)Nc1ccc(F)cc1Cl | 0 | 14 | 3 | -1
CCCOC(=O)CN1C(=O)c2ccc(C(=O)OCCC)cc2C1=O | 0 | 8 | -5 | 0
CC(=O)Nc1ccc(-c2cnc3cccc(-c4cccnc4)c3c2)cc1 | 0 | 16 | 0 | 1
Cc1ccc(Cl)cc1N1CCN(C(=O)c2coc(=O)c3ccccc23)CC1 | 0 | -10 | 61* | 1
CCN1/C(=C/c2cccc[n+]2C)C=Cc2ccccc21 | 0 | 5 | 75* | 1
CC(C)N(CCNc1nc(-c2ccc(N3CCN(C)CC3)cc2)nc2c1ncn2C(C)C)C(C)C | 0 | 13 | 39* | 0
COc1ccc(-c2nc(Nc3cc(OC)c(OC)c(OC)c3)nc(OC)n2)cc1 | 0 | -2 | 45* | -1
O=C(Nc1nc(-c2c[nH]c3ccccc23)cs1)C1CCCC1 | 0 | -1 | -56 | -1
CCC(=Nc1ccc(Br)cc1)c1c(O)n(C)c(=O)n(C)c1=O | 1 | 11 | 6 | 0
Cc1ccc(C2CC(C(F)(F)F)n3nc(C(=O)Nc4ccc(F)cc4F)cc3N2)cc1 (centres undefined) | 0 | 0 | 3 | 1
N#Cc1cc2cc3c(cc2nc1SCC(=O)NCCc1ccccc1)OCCO3 | 0 | 18 | 34* | 1
O=C(N/N=C/c1ccc([N+](=O)[O-])o1)c1ccccc1[N+](=O)[O-] | -1 | 2 | 4 | 0
O=c1c(CN2CCN(c3ccc(F)cc3)CC2)coc2ccccc12 | 0 | 17 | 6 | 1
O=c1c2ccccc2nc(SCc2ccc(Cl)cc2)n1Cc1ccc2c(c1)OCO2 | 0 | -3 | -5 | 0
COc1ccccc1CN1CCCC(CNC(=O)c2cccs2)C1 (centres undefined) | 0 | 4 | 1 | -1
CN1CCN(C(=O)c2ccc(-c3nc(N)c4ncn(-c5ccccc5)c4n3)cc2)CC1 | 0 | 12 | -3 | -1
Cc1ccc(C(=O)OCC(N)=O)cc1N | 0 | -6 | -3 | 3
CC(=NCCO)c1c(-c2ccccc2)[nH]n(-c2nc3ccccc3s2)c1=O | 0 | -13 | -7 | -1
CCCCc1ccc(-c2nc(Nc3cc(Oc4ccc(F)cc4)cc([N+](=O)[O-])c3)c3ccccc3n2)cc1 | 0 | 16 | -11 | 1
COC(=O)Cc1csc(NNC(C)=O)n1 | 0 | -1 | -8 | 0
O=C1NC(=O)/C(=C/C(=O)N2CCCCC2)S1 | 0 | -7 | -6 | 0
O=C(Nc1cccc(F)c1)c1ccc(Oc2ccccc2)cc1 | 0 | -6 | -7 | -5
SMILES | FBW7 activator | MITF inh | TEAD-YAP inh | GPR151 ag
O=c1c(O)c(-c2cc(O)c(O)c(O)c2)oc2cc(O)cc(O)c12 | 0 | 82* | 2 | 0
COC(=O)c1c(N)sc(C(=O)Nc2ccccc2C)c1C | 0 | -22 | 24 | -2
C=CCNC(=O)c1noc2c1CC(C(C)(C)C)CC2 (centres undefined) | 0 | 10 | -3 | 0
CCOC(=O)c1c(NC(=O)C2C3C=CC(C3)C2C(=O)O)sc2c1CC(C)CC2 (centres undefined) | 0 | -4 | 37* | 0
CC(C)(C)c1ccc(OCC(=O)Nc2nccs2)cc1 | 0 | -1 | 74* | 0
CCOC(=O)c1[nH]c(C)c(C(=O)Nc2ccc(C)cc2C)c1C | 0 | 10 | 51* | 0
CCCCCCc1c(C)c2cc(Cl)c(OCc3ccccc3F)cc2oc1=O | 0 | -1 | 2 | -1
COc1ccccc1N1CCN(C(=O)c2nc(SC)ncc2Cl)CC1 | 0 | -18 | 49* | 4
CCc1ccc2nc(SCC(N)=O)c(C#N)cc2c1 | 0 | -9 | 50* | 1
